# Measured values taken from PubChem BioAssay (NCI).
# Compounds without any hit were thinned out: in the full panel of roughly 79,000, 15% have a hit. Values without a mark were called inactive. Calls of active or inactive are those of the source. No stated cut-off is given here; in the data, active means growth inhibition above about 70%; inactive means the rest.
# How the values were obtained:
# [1] = NCI Yeast Anticancer Drug Screen. Data for the sgs1 strain (AID 173);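 further: 0% = growth of vehicle-only control cultures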; conditions: S. cerevisiae sgs1 mutant, active compounds read high
# In short: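 A genetically defined yeast mutant is incubated with the test compound, and its growth is compared to that of the same strain given vehicle.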
# [2] = NCI Yeast Anticancer Drug Screen. Data for the mlh1 rad18 strain (AID 175); conditions: S. cerevisiae mlh1 rad18 strain growth inhibition, active compounds read high
# In short: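 Steps: expose repair-defective yeast to compound; measure growth; express inhibition against vehicle-treated controls.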
# [3] = NCI Yeast Anticancer Drug Screen. Data for the rad18 strain (AID 177); conditions: S. cerevisiae rad18 mutant growth inhibition, active compounds read high
# In short: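 Measured value is growth inhibition of a yeast strain bearing a DNA repair alteration, referenced to vehicle-treated cells.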
# [4] = NCI Yeast Anticancer Drug Screen. Data for the rad52 strain (AID 147);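 further: 0% = growth of vehicle-treated control cultures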; conditions: S. cerevisiae rad52 mutant growth inhibition, active compounds read high
# In short: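 Here a repair-compromised yeast strain receives each compound; its growth is then quantified and normalised to vehicle-only controls.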
# [5] = NCI Yeast Anticancer Drug Screen. Data for the rad50EPP+ strain (AID 151);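 further: 0% = growth of vehicle-treated control cultures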; conditions: S. cerevisiae rad50 mutant strain, active compounds read high
# In short: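 Read-out is yeast growth inhibition relative to vehicle; cells used were the rad50EPP+ strain.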
# [6] = NCI Yeast Anticancer Drug Screen. Data for the mgt1 strain (AID 153); conditions: S. cerevisiae mgt1 mutant growth inhibition, active compounds read high
# In short: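 Measured: inhibition of mgt1 yeast growth by compound, normalized to vehicle-treated cultures.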
# [7] = NCI Yeast Anticancer Drug Screen. Data for the rad50 strain (AID 155);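 further: 0% = growth of vehicle-only cultures of the same strain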; conditions: S. cerevisiae rad50 strain growth inhibition, active compounds read high
# In short: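 Genetically altered yeast (DNA repair pathway); compound treatment; growth inhibition vs vehicle ctrl.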
# [8] = NCI Yeast Anticancer Drug Screen. Data for the mec2-1 strain (AID 157); conditions: S. cerevisiae mec2-1 strain, active compounds read high
# In short: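 Using mec2-1 yeast: add compound, measure growth, express inhibition versus vehicle-treated cultures.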
# [9] = NCI Yeast Anticancer Drug Screen. Data for the rad14 strain (AID 159);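 further: 0% = growth of vehicle-treated control cultures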; conditions: S. cerevisiae rad14 strain growth inhibition, active compounds read high
# In short: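 Test compounds were applied to a repair-deficient yeast strain. Its growth was then compared with that of cultures given vehicle alone, and inhibition was expressed relative to those controls.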
# [10] = NCI Yeast Anticancer Drug Screen. Data for the sgs1 mgt1 strain (AID 161);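 further: 0% = growth of cultures given vehicle only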; conditions: S. cerevisiae sgs1 mgt1 strain, active compounds read high
# In short: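 This yeast growth screen uses a strain with defined DNA-repair lesions; compound-treated growth is compared with vehicle-treated growth.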
# [11] = NCI Yeast Anticancer Drug Screen. Data for the CLN2oe strain (AID 163);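 further: 0% = growth of vehicle-only control cultures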; conditions: S. cerevisiae CLN2oe strain, active compounds read high
# In short: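 Whole-cell yeast growth assay. A strain engineered for altered cell-cycle control received compound, and inhibition relative to vehicle-treated cultures was recorded.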
# [12] = NCI Yeast Anticancer Drug Screen. Data for the cln2 rad14 strain (AID 165);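 further: 0% = growth equal to vehicle treated cultures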; conditions: S. cerevisiae cln2 rad14 strain, active compounds read high
# In short: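 Yeast strain cln2 rad14, bearing defects in cell cycle control and DNA repair, serves as the test system; values reflect growth inhibition compared with vehicle.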
# [13] = NCI Yeast Anticancer Drug Screen. Data for the bub3 strain (AID 167); conditions: S. cerevisiae bub3 mutant strain, active compounds read high
# In short: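 Yeast carrying a defined mutation is treated with each compound, and growth is compared with that of vehicle-exposed cells to give inhibition.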
# [14] = NCI Yeast Anticancer Drug Screen. Data for the wt2 strain (AID 169);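 further: 0% = growth of vehicle-treated yeast cultures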; conditions: S. cerevisiae wt2 strain growth inhibition, active compounds read high
# In short: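 Treated yeast vs. vehicle-treated yeast: growth inhibition determined.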
# [15] = NCI Yeast Anticancer Drug Screen. Data for the mlh1 strain (AID 171);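 further: 0% = growth of vehicle-treated control cultures of the same strain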; conditions: S. cerevisiae mlh1 strain growth inhibition, active compounds read high
# In short: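 A yeast strain with a defined genetic lesion serves as the test organism. Cultures receive compound or vehicle, and growth is measured.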
# [16] = NCI Yeast Anticancer Drug Screen. Data for the wt1 strain (AID 149);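 further: 0% = growth of vehicle-treated wt1 cultures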; conditions: S. cerevisiae wt1 strain (SPY 50644) growth inhibition, active compounds read high
# In short: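 wt1 yeast, compound-treated; % growth inhibition vs vehicle control.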
# [17] = at 5.0 µM (retest, dose inferred, filed as 0.5)
# [18] = at 50.0 µM (retest, dose inferred, filed as 5.0)
compound,measurement,setting,value
CN=C(N)N/N=C/c1ccc2c(c1)Cc1ccccc1-2,growth inhibition,[1]; at 1.2 µM,12%
same,growth inhibition,[1]; at 3.7 µM,35%
same,growth inhibition,[1]; at 11.0 µM,50%
same,growth inhibition,[1]; at 33.0 µM,58%
same,growth inhibition,[1]; at 100.0 µM,93% (active)
same,growth inhibition,[2]; [17],42%
same,growth inhibition,[2]; [18],85% (active)
same,growth inhibition,[2]; at 50.0 µM,81.2% (active)
same,growth inhibition,[3]; at 1.2 µM,-5%
same,growth inhibition,[3]; at 3.7 µM,-15%
same,growth inhibition,[3]; at 11.0 µM,-12%
same,growth inhibition,[3]; at 33.0 µM,1%
same,growth inhibition,[3]; at 100.0 µM,90% (active)
O=C(O)C1OC1(c1cccc(Cl)c1)c1ccccc1Cl (centres undefined),growth inhibition,[4]; at 1.2 µM,-9%
same,growth inhibition,[4]; at 3.7 µM,-8%
same,growth inhibition,[4]; at 11.0 µM,13%
same,growth inhibition,[4]; at 33.0 µM,56%
same,growth inhibition,[4]; at 100.0 µM,91% (active)
same,growth inhibition,[5]; at 1.2 µM,0%
same,growth inhibition,[5]; at 3.7 µM,9%
same,growth inhibition,[5]; at 11.0 µM,12%
same,growth inhibition,[5]; at 33.0 µM,25%
same,growth inhibition,[5]; at 100.0 µM,36%
same,growth inhibition,[6]; at 1.2 µM,17%
same,growth inhibition,[6]; at 3.7 µM,16%
same,growth inhibition,[6]; at 11.0 µM,28%
same,growth inhibition,[6]; at 33.0 µM,67%
same,growth inhibition,[6]; at 100.0 µM,95% (active)
same,growth inhibition,[7]; at 1.2 µM,1%
same,growth inhibition,[7]; at 3.7 µM,7%
same,growth inhibition,[7]; [17],43%
same,growth inhibition,[7]; at 11.0 µM,12%
same,growth inhibition,[7]; at 33.0 µM,48%
same,growth inhibition,[7]; [18],59%
same,growth inhibition,[7]; at 50.0 µM,90.1% (active)
same,growth inhibition,[7]; at 100.0 µM,88% (active)
same,growth inhibition,[8]; at 1.2 µM,-6%
same,growth inhibition,[8]; at 3.7 µM,-13%
same,growth inhibition,[8]; [17],57%
same,growth inhibition,[8]; at 11.0 µM,2%
same,growth inhibition,[8]; at 33.0 µM,58%
same,growth inhibition,[8]; [18],61%
same,growth inhibition,[8]; at 50.0 µM,92% (active)
same,growth inhibition,[8]; at 100.0 µM,94% (active)
same,growth inhibition,[9]; at 1.2 µM,-19%
same,growth inhibition,[9]; at 3.7 µM,-12%
same,growth inhibition,[9]; at 11.0 µM,-11%
same,growth inhibition,[9]; at 33.0 µM,75% (active)
same,growth inhibition,[9]; at 100.0 µM,91% (active)
same,growth inhibition,[10]; [17],-12%
same,growth inhibition,[10]; [18],93% (active)
same,growth inhibition,[10]; at 50.0 µM,93.1% (active)
same,growth inhibition,[11]; at 1.2 µM,15%
same,growth inhibition,[11]; at 3.7 µM,16%
same,growth inhibition,[11]; at 11.0 µM,13%
same,growth inhibition,[11]; at 33.0 µM,39%
same,growth inhibition,[11]; at 100.0 µM,93% (active)
same,growth inhibition,[12]; [17],54%
same,growth inhibition,[12]; [18],96% (active)
same,growth inhibition,[12]; at 50.0 µM,90.7% (active)
same,growth inhibition,[13]; at 1.2 µM,0%
same,growth inhibition,[13]; at 3.7 µM,-5%
same,growth inhibition,[13]; [17],30%
same,growth inhibition,[13]; at 11.0 µM,9%
same,growth inhibition,[13]; at 33.0 µM,70% (active)
same,growth inhibition,[13]; [18],95% (active)
same,growth inhibition,[13]; at 50.0 µM,89.9% (active)
same,growth inhibition,[13]; at 100.0 µM,92% (active)
same,growth inhibition,[14]; at 1.2 µM,-35%
same,growth inhibition,[14]; at 3.7 µM,-20%
same,growth inhibition,[14]; at 11.0 µM,-18%
same,growth inhibition,[14]; at 33.0 µM,26%
same,growth inhibition,[14]; at 100.0 µM,93% (active)
same,growth inhibition,[15]; at 1.2 µM,-26%
same,growth inhibition,[15]; at 3.7 µM,-25%
same,growth inhibition,[15]; at 11.0 µM,-10%
same,growth inhibition,[15]; at 33.0 µM,37%
same,growth inhibition,[15]; at 100.0 µM,90% (active)
same,growth inhibition,[1]; at 1.2 µM,-13%
same,growth inhibition,[1]; at 3.7 µM,-5%
same,growth inhibition,[1]; at 11.0 µM,1%
same,growth inhibition,[1]; at 33.0 µM,51%
same,growth inhibition,[1]; at 100.0 µM,90% (active)
same,growth inhibition,[2]; [17],47%
same,growth inhibition,[2]; [18],53%
same,growth inhibition,[2]; at 50.0 µM,90.5% (active)
same,growth inhibition,[3]; at 1.2 µM,-6%
same,growth inhibition,[3]; at 3.7 µM,-16%
same,growth inhibition,[3]; at 11.0 µM,3%
same,growth inhibition,[3]; at 33.0 µM,57%
same,growth inhibition,[3]; at 100.0 µM,90% (active)
Cc1nc(-[n+]2nc(-c3ccncc3)nn2-c2ccccc2)sc1C,growth inhibition,[16]; at 1.2 µM,-1%
same,growth inhibition,[16]; at 3.7 µM,-2%
same,growth inhibition,[16]; at 11.0 µM,-14%
same,growth inhibition,[16]; at 33.0 µM,9%
same,growth inhibition,[16]; at 100.0 µM,-11%
same,growth inhibition,[5]; at 1.2 µM,3%
same,growth inhibition,[5]; at 3.7 µM,16%
same,growth inhibition,[5]; at 11.0 µM,41%
same,growth inhibition,[5]; at 33.0 µM,44%
same,growth inhibition,[5]; at 100.0 µM,36%
same,growth inhibition,[7]; at 1.2 µM,-3%
same,growth inhibition,[7]; at 3.7 µM,-46%
same,growth inhibition,[7]; [17],1%
same,growth inhibition,[7]; at 11.0 µM,3%
same,growth inhibition,[7]; at 33.0 µM,48%
same,growth inhibition,[7]; [18],21%
same,growth inhibition,[7]; at 50.0 µM,66.2%
same,growth inhibition,[7]; at 100.0 µM,58%
same,growth inhibition,[8]; at 1.2 µM,-1%
same,growth inhibition,[8]; at 3.7 µM,-2%
same,growth inhibition,[8]; [17],0%
same,growth inhibition,[8]; at 11.0 µM,-3%
same,growth inhibition,[8]; at 33.0 µM,33%
same,growth inhibition,[8]; [18],-28%
same,growth inhibition,[8]; at 50.0 µM,78.5% (active)
same,growth inhibition,[8]; at 100.0 µM,39%
same,growth inhibition,[9]; at 1.2 µM,-2%
same,growth inhibition,[9]; at 3.7 µM,-3%
same,growth inhibition,[9]; at 11.0 µM,-7%
same,growth inhibition,[9]; at 33.0 µM,8%
same,growth inhibition,[9]; at 100.0 µM,1%
same,growth inhibition,[10]; [17],7%
same,growth inhibition,[10]; [18],76% (active)
same,growth inhibition,[10]; at 50.0 µM,74.8% (active)
same,growth inhibition,[11]; at 1.2 µM,-4%
same,growth inhibition,[11]; at 3.7 µM,-3%
same,growth inhibition,[11]; at 11.0 µM,-6%
same,growth inhibition,[11]; at 33.0 µM,25%
same,growth inhibition,[11]; at 100.0 µM,14%
same,growth inhibition,[12]; [17],0%
same,growth inhibition,[12]; [18],11%
same,growth inhibition,[12]; at 50.0 µM,63.9%
same,growth inhibition,[13]; at 1.2 µM,-1%
same,growth inhibition,[13]; at 3.7 µM,-5%
same,growth inhibition,[13]; [17],-45%
same,growth inhibition,[13]; at 11.0 µM,-5%
same,growth inhibition,[13]; at 33.0 µM,38%
same,growth inhibition,[13]; [18],60%
same,growth inhibition,[13]; at 50.0 µM,48%
same,growth inhibition,[13]; at 100.0 µM,18%
same,growth inhibition,[14]; at 1.2 µM,-2%
same,growth inhibition,[14]; at 3.7 µM,2%
same,growth inhibition,[14]; at 11.0 µM,18%
same,growth inhibition,[14]; at 33.0 µM,50%
same,growth inhibition,[14]; at 100.0 µM,72% (active)
same,growth inhibition,[1]; at 1.2 µM,-2%
same,growth inhibition,[1]; at 3.7 µM,7%
same,growth inhibition,[1]; at 11.0 µM,45%
same,growth inhibition,[1]; at 33.0 µM,69%
same,growth inhibition,[1]; at 100.0 µM,77% (active)
same,growth inhibition,[2]; [17],3%
same,growth inhibition,[2]; [18],48%
same,growth inhibition,[2]; at 50.0 µM,76.2% (active)
same,growth inhibition,[3]; at 1.2 µM,1%
same,growth inhibition,[3]; at 3.7 µM,3%
same,growth inhibition,[3]; at 11.0 µM,7%
same,growth inhibition,[3]; at 33.0 µM,46%
same,growth inhibition,[3]; at 100.0 µM,45%
